ALR H2O2 inh: inhibitors of human ALR sulfhydryl oxidase, primary screen, biochemical, H2O2 detection, HRP-luminol luminescence, single point. FAD-linked sulfhydryl oxidase ALR (Homo sapiens), P55789. inhibition, % (no concentration beside the values). purified ALR, DTT oxidation. actives 3.8% (n = 290,000);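 active means mean replicate inhibition above about 79%, with every replicate also reaching it, limit read from the data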
Target sequence (P55789 whole entry, looked up): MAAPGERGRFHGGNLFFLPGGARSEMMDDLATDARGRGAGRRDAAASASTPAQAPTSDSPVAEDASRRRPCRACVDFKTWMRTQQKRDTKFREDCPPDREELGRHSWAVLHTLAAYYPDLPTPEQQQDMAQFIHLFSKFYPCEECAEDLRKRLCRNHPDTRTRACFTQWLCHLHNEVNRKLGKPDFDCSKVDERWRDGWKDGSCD
PRMT1 inh: PRMT1 methyltransferase inhibitors, primary screen, biochemical, fluorescence polarization; recombinant PRMT1, activity-based probe fluorescence polarization; actives 1.3% (n = 370,000); inhibition, % at 2.79 µM; Protein arginine N-methyltransferase 1 (Homo sapiens), Q99873; AID 652257, 2013;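 active means inhibition above about 21% made by adding two undisclosed values, limit read from the data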
rCAG binder: binders of r(CAG) RNA repeats, primary screen, biochemical, fluorescence. inhibition, % at 3 µM. actives 1.3% (n = 370,000). r(CAG) RNA repeat, TO-PRO-1 dye displacement fluorescence;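 active means inhibition above the plate cutoff, the mean of all test compounds on that plate plus 3 SD, cut at about 35% in these data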;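 further: 0% = DMSO alone and 100% = 100 µM mitoxantrone as full dye displacement; higher means more dye released from RNA so lower well fluorescence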
LANA-H2B inh: blockers of LANA interaction with H2A/H2B – biochemical, FP readout, HTS, primary screen. cell-free LANA-H2A/H2B peptide, fluorescence polarization. inhibition, % (concentration not given with the values). actives 0.6% (n = 320,000). AID 2629, 2010; in the data active means inhibition mostly above about 10%, no sharp cut-off; inactive means mostly below about 6.7%
Rtt109 HAT inh: inhibitors of C. albicans Rtt109/Vps75 HAT, primary screen, biochemical, ThioGlo CoA-SH fluorescence, plate reader; Histone acetyltransferase RTT109 (Candida albicans (strain SC5314 / ATCC MYA-2876)), …; purified Rtt109/Vps75, 4 h; inhibition, % at 34.9 µM; actives 0.16% (n = 330,000);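 active means inhibition of at least 50% in every replicate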
Target sequence (Q5AAJ8 whole entry, looked up): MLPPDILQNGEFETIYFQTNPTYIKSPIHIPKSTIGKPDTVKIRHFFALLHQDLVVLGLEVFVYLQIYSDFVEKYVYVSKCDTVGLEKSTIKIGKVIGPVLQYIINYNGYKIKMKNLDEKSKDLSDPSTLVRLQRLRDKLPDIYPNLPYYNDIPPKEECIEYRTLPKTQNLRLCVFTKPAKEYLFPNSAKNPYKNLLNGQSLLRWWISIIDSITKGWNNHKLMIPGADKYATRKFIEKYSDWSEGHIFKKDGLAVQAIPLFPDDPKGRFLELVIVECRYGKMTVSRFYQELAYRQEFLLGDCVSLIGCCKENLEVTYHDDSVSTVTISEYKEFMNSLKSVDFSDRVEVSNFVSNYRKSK
ABHD5-PLIN5 inh: ABHD5-PLIN5 interaction inhibitors, primary screen, cell lysate, split luciferase complementation, luminescence; inhibition, % at 4 µM; actives 0.78% (n = 360,000); Split G. princeps luciferase complementation, 4 h; Perilipin-5 (Homo sapiens) + 1-acylglycerol-3-phosphate O-acyltransferase ABHD5 (Homo …;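 active means inhibition above the mean inhibition across every tested compound plus 3 SD, cut at about 22% in these data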;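 further: 0% = DMSO only wells and the 100% control is not disclosed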
Starred values were filed as active, the others as inactive; . = no result shown; + = active, no number. Only some compounds are listed: those with a hit (about 5.9% of all), similar ones and a draw of the others.

SMILES	ALR H2O2 inh	PRMT1 inh	rCAG binder	LANA-H2B inh	Rtt109 HAT inh	ABHD5-PLIN5 inh
CC(C)c1ccc(NC2CCCN(C(=O)CN3C(=O)CSC3=O)C2)cc1 (centres undefined)	98*	-1	6	8	14	1
O=C(Nc1ccc(NC(=O)C2CCCCC2)nc1)c1ccccn1	99*	4	0	3	7	10
O=C(CN1C(=O)NC2(CCCCC2)C1=O)Nc1ccc(N2CCCCC2)cc1	93*	5	1	-2	1	3
CCCCNS(=O)(=O)c1ccc2nc(SCC(N)=O)[nH]c2c1	-1	3	-2	1	4	-2
O=C(NNC(=S)Nc1ccccc1)c1cccc(Br)c1	74	-1	14	9	.	0
COC(=O)C1CCN(C(=O)CN2C(=O)NC(CCc3ccccc3)C2=O)CC1 (centres undefined)	99*	3	-6	13	-9	9
CC[C@]12c3[nH]c4ccccc4c3CCN1C(=O)C(CC(=O)NCC13CC4CC(CC(C4)C1)C3)C[C@@H]2C(=O)N1CCN(C(=O)C2CC2)CC1 (some centres undefined)	-5	-1	4	+	-5	-7
Nc1ncc(-c2ccccc2)c(-c2ccc(O)cc2O)n1	98*	3	0	-1	0	6
c1ccc2c(NC3CCCC3)nnc(NC3CCCC3)c2c1	98*	-2	10	2	4	6
CCOC(=O)C1=C(CSc2nc(-c3ccccc3)ccc2C#N)OC(N)=C(C#N)C1c1ccccc1 (centres undefined)	.	12	10	198*	-5	-9
Cn1c(=O)[nH]c(=O)c2c1nc(Br)n2CCCSc1nc2ccccc2o1	98*	0	-4	1	-14	1
O=C(Nc1ccc(Nc2ccccc2)cc1)c1ccc(Br)o1	99*	5	7	7	33	-3
COC(=O)C1=C(C)N(Cc2ccc(Cl)cc2)C(=S)NC1c1ccccc1 (centres undefined)	.	-5	3	.	.	.
CNC(=O)c1c(NC(=O)c2ccc(N3C(=O)CCC3=O)cc2)sc2c1CCCC2	97*	4	12	-1	-10	8
CC(=O)N/C(N)=N/c1nc(=O)c2ccccc2s1	9	3	-2	0	3	-7
CC(=O)c1cccc(NC(=S)NC(=O)c2ccc(C)cc2Cl)c1	16	1	-2	36*	-3	0
CC(=O)c1ccc(NC(=O)/C(=C\c2ccco2)NC(=O)c2ccco2)cc1	5	20	10	-2	10	9
O=C1c2cccc3c([N+](=O)[O-])ccc(c23)C(=O)N1Cc1cccnc1	.	21*	-19	.	-5	6
CCOC(=O)C1CCN(S(=O)(=O)c2ccccc2[N+](=O)[O-])CC1	-12	3	-5	6	.	11
Cn1cccc1C(=O)N1CCN(S(=O)(=O)c2ccc([N+](=O)[O-])cc2)CC1	.	1	3	.	.	.
Cc1cc(N2CCCC2)ccc1NC(=O)CN1C(=O)NC2(CCCCC2)C1=O	93*	3	2	-6	-4	-10
C/C(=N\Nc1nc(C)cc(C)n1)c1ccc(C)o1	91*	-3	-2	6	.	-5
CCO[C@H]1OC(C(=O)N2CCN(Cc3ccc4c(c3)OCO4)CC2)=C[C@@H](c2ccccc2)[C@@H]1CCCO	-6	0	-8	7	4	9
O=C(C1CCCO1)N1CCN(S(=O)(=O)c2ccc(F)cc2)CC1 (centres undefined)	.	24*	0	0	5	-4
Cc1cccc(NC(=O)CN2C(=O)CCSc3ccccc32)c1C	.	-3	3	.	.	.
SMILES	ALR H2O2 inh	PRMT1 inh	rCAG binder	LANA-H2B inh	Rtt109 HAT inh	ABHD5-PLIN5 inh
COC(=O)C1(C)CCCC2(C)C3CCC(C(C)C)C(CO)C3C(CO)CC12 (centres undefined)	.	-1	0	.	.	10
CCOC(=O)Cn1cc(Cn2c3ccccc3c(=O)n2C(C)C)nn1	.	2	3	.	.	-2
Cc1sc(NC(=O)CCC(=O)O)c(C(N)=O)c1-c1ccccc1	39	8	1	0	-2	-4
CC(=O)Nc1nnc([N+](=O)[O-])s1	.	-3	2	.	.	-16
Cn1ccnc1Sc1ccc(C(N)=O)cc1[N+](=O)[O-]	-3	8	-4	86*	-1	1
O=C(O)c1ccc2nc(-c3ccccc3)sc2c1	.	0	1	0	2	0
COc1ccc(-c2cc(C(F)(F)F)n3ncc(C(=O)NCc4ccco4)c3n2)cc1	-20	-2	6	2	-13	23*
CCOc1cccc(/C=C/c2cc(C(=O)O)c3ccccc3n2)c1OC	.	.	.	-2	3	4
CNC(=O)N(O)C1N(/N=C/c2cccs2)C(=S)SC1(C)C (centres undefined)	-5	8	-4	5	0	2
Clc1cccc(CNc2ccn3nc(-c4ccco4)cc3n2)c1	.	23*	7	.	.	5
Cc1ccc(/C=c2/sc3n(c2=O)CCCN=3)o1	.	21	2	-2	16	-4
COc1ccc(NCc2ccc([N+](=O)[O-])s2)cc1	99*	2	2	6	5	0
CC(C)(C)Cc1c(-c2ccc(F)cc2)nc2ccc(Cl)cn12	.	-1	1	.	.	-15
C[C@@H]1CCN(C2CC2)S(=O)(=O)c2ccc(N3CC[C@H](N(C)C)C3)cc2O1	.	0	3	.	.	.
Cc1nc(CCNC(=O)CC2C(=O)NCCN2Cc2ccoc2)nc2c1CCCC2 (centres undefined)	-2	5	-1	-4	19	22
Cc1cc(N2CCNC[C@H]2C)ccc1N1CCN(Cc2ccccc2)[C@@H](C)C1	.	-4	7	.	.	.
Cc1ccc(-c2nnc(Nc3ccc(O)cc3)c3ccccc23)cc1S(=O)(=O)NCCO	97*	2	3	1	2	-3
O=C(CCc1ccccc1)N[C@H]1[C@H](O)CCC[C@]12C(=O)N(Cc1ccccc1)c1ccccc12	.	4	2	.	.	.
O=C1CSCN1c1ccc(Cl)c(Cl)c1	98*	-4	3	0	-2	9
CCOC(=O)Cn1c(=O)oc2cc(S(=O)(=O)Nc3ccc(N(CC)CC)cc3C)ccc21	99*	9	10	-4	24	-3
